Assay outcomes as filed in PubChem BioAssay.
Only some compounds are listed: those with a hit (about 3.5% of all), similar ones and a draw of the others.
MITF inh: inhibitors of human MITF. O75030. AlphaScreen MITF homodimerization, bead proximity signal. inhibition, % at 2.6 µM. hit rate 0.91% among 650,000. AID 1259374; in the data active = inhibition above about 50%
GPR151 ag: activators of human GPR151 | AID 1508602 | PathHunter beta-arrestin GPR151 cells, luminescence | activation, % at 11.2 µM | Q8TDV0 | hit rate 1% among 650,000; in the data active = activation above about 4.9%
FBW7 act: human FBW7 E3 ligase activation, primary screen. Q969H0. AlphaScreen FBW7–phospho-cyclin E peptide binding, activator screen. normalized activity (activation), % at 26.1 µM. hit rate 0.13% among 650,000. AID 1259310; in the data active = normalized activity above about 1.9%;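 also: purified mutant Fbw7 with reduced substrate affinity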
Target sequence (Q969H0 whole entry, looked up): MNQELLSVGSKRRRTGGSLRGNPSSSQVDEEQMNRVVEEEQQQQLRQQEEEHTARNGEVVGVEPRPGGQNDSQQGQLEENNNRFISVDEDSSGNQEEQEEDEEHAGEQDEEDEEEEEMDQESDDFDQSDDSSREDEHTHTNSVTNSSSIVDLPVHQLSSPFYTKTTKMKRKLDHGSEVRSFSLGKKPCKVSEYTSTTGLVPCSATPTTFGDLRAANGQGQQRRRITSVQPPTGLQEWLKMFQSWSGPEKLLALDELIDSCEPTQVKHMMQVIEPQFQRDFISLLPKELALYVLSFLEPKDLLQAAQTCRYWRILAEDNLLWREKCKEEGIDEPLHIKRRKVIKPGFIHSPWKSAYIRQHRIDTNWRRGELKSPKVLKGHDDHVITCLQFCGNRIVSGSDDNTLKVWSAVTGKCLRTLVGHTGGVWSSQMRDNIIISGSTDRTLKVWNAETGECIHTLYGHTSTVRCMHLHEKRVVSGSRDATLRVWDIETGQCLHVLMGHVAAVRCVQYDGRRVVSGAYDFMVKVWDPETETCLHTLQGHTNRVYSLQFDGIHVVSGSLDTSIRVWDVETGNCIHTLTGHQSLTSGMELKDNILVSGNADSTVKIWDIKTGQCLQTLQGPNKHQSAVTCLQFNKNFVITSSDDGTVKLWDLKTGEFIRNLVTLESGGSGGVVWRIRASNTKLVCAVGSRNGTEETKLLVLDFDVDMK
TEAD-YAP block: TEAD-YAP interaction inhibition | HEK-TIYL cells, TEAD-Gal4/YAP UAS-luciferase luminescence | inhibition, % at 9.12 µM | hit rate 1.4% among 640,000 | AID 1259422; in the data active = inhibition above about 32%
Large screens that a line does not name were inactive.

O=C1N/C(=C/c2ccc3c(c2)OCO3)C(=O)N1c1cccc(Cl)c1	none
CCOC(=O)N1CCN(C(=S)Nc2ccc(OC(F)F)cc2)CC1	none
COC(=O)CCCC[C@H]1SC[C@H]2NC(=O)N[C@H]21	none
Cc1ncn(-c2ccc(Nc3ncc(Br)c(-c4cnn(C)c4)n3)cc2)n1	TEAD-YAP block 69
Cc1n[nH]c(C)c1CN(C)Cc1ccc(C(=O)NC23CC4CC(CC(C4)C2)C3)c(=O)[nH]1	none
O=C(Cc1ccccc1)N/N=C/c1cccc2ccccc12	none
COc1ccccc1N=c1oc2c(C)ncc(CO)c2cc1C(N)=O	none
COc1ccccc1-c1cnn2c(N3CCCCC3CCO)ccnc12 (stereo not given)	none
COc1cccc(NC(=O)CNC(=O)c2nn(-c3ccc(OC)c(OC)c3)c(=O)c3ccccc23)c1	TEAD-YAP block 34
c1ccc(CNc2ncnc3c2cnn3-c2ccccc2)cc1	none
Clc1ccc(-n2ncc3c(N4CCCCCC4)ncnc32)cc1	TEAD-YAP block 90.5
COc1ccc(N=Cc2sc3ccccc3c2O)cc1	TEAD-YAP block 85
O=C(NCCO)Nc1ccc2nc(-c3ccco3)c(-c3ccco3)nc2c1	MITF inh 88.6
COc1ccc(NC(=O)CC(C)=O)cc1Cl	none
Cc1ccc(C(C)C)c(OCC(=O)N/N=C/c2ccc[nH]2)c1	none
Cc1sc2nc(-c3cccnc3)nc(NCCSCc3ccco3)c2c1C	TEAD-YAP block 68
O=c1[nH]c(CN2CCOCC2)nc2scc(-c3cccs3)c12	none
Cc1nc(NC(=O)/C=C/c2ccccc2)sc1C(=O)NCc1ccccc1	none
COc1cccc(-c2ccccc2NC(=O)C2CCN(Cc3cnc(C)s3)CC2)c1	none
CCC(C)(C)NC(=O)C1CCN(S(=O)(=O)c2ccc(C)cc2)CC1	TEAD-YAP block 73.5
C=CCOc1cc(Cl)c(C2NC(=O)NC(C)=C2C(C)=O)cc1OC (stereo not given)	none
CN(C)c1ccc(C(=O)NCc2ccc3c(c2)CCO3)cc1	none
O=C(Nc1cc(Cl)ccc1O)c1ccc(Cl)c(C(=O)c2ccc(Cl)cc2)c1	TEAD-YAP block 32.7
CCCN1C(=O)CC(C(=O)OC)C12CCN(CC(C)Cc1ccc3c(c1)OCO3)CC2 (stereo not given)	none
COc1ccc(C(=O)N=c2nc3ccccn3s2)cc1	TEAD-YAP block 70
CCOC(=O)c1[nH]c2ccccc2c1NC=O	FBW7 act 1.9
COc1ccc(CNC(=O)Cc2ccc(-n3cccc3)cc2)cc1	TEAD-YAP block 45
O=C1N[C@@H](CO)C(=O)N2CCN(C(=O)c3cc(F)c(F)cc3F)C[C@H]12	none
COc1ccc2ccccc2c1/C=C/[N+](=O)[O-]	TEAD-YAP block 49.3
CC(C)(C)c1ccc(OCC(=O)Nc2ccncc2)c(Br)c1	TEAD-YAP block 34.1
Clc1ccccc1-c1cnn2c(NCCc3cccnc3)ccnc12	TEAD-YAP block 65.3
FC(F)(F)c1cccc(-c2cnc3ccc(NCCc4cccnc4)nn23)c1	TEAD-YAP block 36.7
O=C(Nc1ccccc1)c1ccc2nc(NC(=O)C3CCCCC3)sc2c1	none
COc1ccc(-c2c(C)nn3c(NCCCN(C)C)cc(C)nc23)cc1	FBW7 act 3.4
O=C(c1ccc2nc(-c3cccs3)c(-c3cccs3)nc2c1)N1CCOCC1	none
CN(C)c1ccc(N=Cc2c[nH]c3ccccc23)cc1	TEAD-YAP block 68.3
COc1cc(OC)cc(-c2nc(-c3ccccc3)no2)c1	none
COCCNc1ccnc2c(-c3ccc(CCC(=O)O)cc3)cnn12	TEAD-YAP block 50.5
O=C1NC(=S)N/C1=C/c1ccc(OCc2ccccc2Cl)cc1	none
CC(C)=CCC/C(C)=C/CC(C)(C)CNCCN1CCNCC1	TEAD-YAP block 58
CC1=C(C#N)c2nc(N)c(C#N)c(C)c2/C1=C\c1ccc2c(c1)OCO2	none
C=CCNc1nc2c(c(=O)n(C)c(=O)n2C)n1CCCCCC	TEAD-YAP block 47
CC(C)c1ccc(NC(=O)c2ccc(F)c(S(=O)(=O)NC3CCCCCC3)c2)cc1	none
O=C(NCCc1ccccc1)C1C2C3CCC(C3)C12 (stereo not given)	TEAD-YAP block 58
COc1cc(Nc2nc(NC3CCC(O)CC3)nc3c2ncn3-c2ccsc2)cc(OC)c1OC (stereo not given)	TEAD-YAP block 68
CN(C)c1ccc2c(c1)OC(N)=C(C#N)C2c1cccc(C(F)(F)F)c1 (stereo not given)	TEAD-YAP block 56.5
Cc1cc(C)c2nc(N3CCC(C(=O)NCCCOC(C)C)CC3)sc2c1	none
CCOC(=O)CNC(=O)c1sc2cc(C)ccc2c1Cl	none
c1cncc(CCNc2ccnc3c(-c4ccc5ccccc5c4)cnn23)c1	TEAD-YAP block 58.7
NS(=O)(=O)c1cccc(NS(=O)(=O)c2cccc([N+](=O)[O-])c2)c1	FBW7 act 4.6
Cc1nc(NCCCn2ccnc2)cc(-c2cncc(-c3ccc(F)cc3)c2)n1	none
O=CNC(c1ccc(Cl)cc1)c1ccc(Cl)cc1	none
COc1cccc(N(CC(=O)NC(C(C)C)C(C)C)S(=O)(=O)c2ccccc2)c1	none
FC(F)(F)c1ccc(Nc2nc(Nc3ccc4c(c3)OCO4)c3[nH]cnc3n2)cc1	none
CC(C)(C)c1ccc(-c2nc(-c3c(F)cccc3F)no2)cc1	TEAD-YAP block 68.5
Cc1cc(C)nc(-n2ncc(Cl)c(Cl)c2=O)n1	TEAD-YAP block 86
CCOC(=O)C1=C(C)NC2=C(C(=O)CC(c3ccc(OC)cc3)C2)C1c1cccs1 (stereo not given)	none
O=C(Nc1ccc(Oc2ccccc2)cc1)c1ccc(F)c(S(=O)(=O)NCc2ccccc2Cl)c1	TEAD-YAP block 41
CC(=O)OCC1=C(C(=O)O)N2C(=O)C(NC(=O)Cn3nc(C)cc3C)C2SC1 (stereo not given)	none
COc1cc([N+](=O)[O-])c2ncccc2c1	MITF inh 69.8
CCOC(=O)c1cnc2c(Cl)c(Cl)ccc2c1NC1CCCCC1	none
CCOc1ccccc1/C=N\NC(=O)CCn1cnc2ccccc21	none
O=C(Oc1ccccc1NC1=NS(=O)(=O)c2ccccc21)c1ccccc1Cl	TEAD-YAP block 60.0
COc1ccc(C2=NN(C(=O)c3cc(OC)c(OC)c(OC)c3)C(c3ccc(C)cc3)C2)cc1OC (stereo not given)	TEAD-YAP block 46
O=C(CSc1cc(N2CCCC2)ncn1)c1ccccc1	TEAD-YAP block 76
O=C(CCN1C(=O)C2C3C=CC(C3)C2C1=O)N(CCc1ccccc1)Cc1ccccc1 (stereo not given)	none
O=[N+]([O-])c1ccc2ncnc(Nc3ccc(F)cc3F)c2c1	TEAD-YAP block 35
Cc1cc(NCCc2ccc(O)cc2)nc(Nc2ccc(N3CCOCC3)cc2)n1	TEAD-YAP block 62.4
CC(C)OCc1cc(CN2CCN(C)CC2)c(O)c2ncccc12	MITF inh 94
O=C(Nc1ccc(CN2CCOCC2)cc1)c1ccc(OCc2ccccc2)cc1	none
Cc1ccc(NC(=O)CCC(=O)OC2CCC(C(C)(C)C)CC2)cc1 (stereo not given)	none
